{"source": "the antibiotic and cytotoxicity screens of Wong et al. (2023)", "note": "Out of some 39,000 compounds screened, about 3,300 (8.5%) were called active. What follows is part of a selection rich in actives, with near analogues and random picks from the rest."}
{"system": "HepG2", "assay": "cytotoxicity call (relative viability < 0.9)", "settings": "10 µM"}
{"molecule": "CC(=O)OC1CC(OC(C)=O)C2(C)C(CC(O)C3(C)C2CCC2(C)C(c4ccoc4)OC(=O)C4OC423)C1(C)C", "note": "(centres undefined)", "cytotoxicity call": "inactive"}
{"molecule": "C[C@@H]1CCCCO[C@@H](CN(C)C(=O)NC2CCCCC2)[C@@H](C)CN([C@@H](C)CO)C(=O)c2cc(NC(=O)Nc3ccc(C(F)(F)F)cc3)ccc2O1", "cytotoxicity call": "inactive"}
{"molecule": "CNC(=O)c1cnc2n1CCN(Cc1nccn1C)C2", "cytotoxicity call": "inactive"}
{"molecule": "COCC#Cc1ccc2c(c1)O[C@@H](CN(C)C(=O)Nc1ccc(OC)cc1)[C@H](C)CN([C@@H](C)CO)S2(=O)=O", "cytotoxicity call": "inactive"}
{"molecule": "COc1cccc(S(=O)(=O)Nc2ccc3c(c2)[C@H]2C[C@H](CC(=O)N4CCCCC4)O[C@@H](CO)[C@H]2O3)c1", "cytotoxicity call": "inactive"}
{"molecule": "C[C@@H]1CN([C@H](C)CO)C(=O)Cc2cc(NS(=O)(=O)c3cn(C)cn3)ccc2O[C@@H]1CN(C)CC1CC1", "cytotoxicity call": "inactive"}
{"molecule": "COc1ccc(NC(=O)N(C)C[C@H]2OCCCC[C@@H](C)Oc3ccc(NC(=O)Nc4c(C)noc4C)cc3C(=O)N([C@@H](C)CO)C[C@H]2C)cc1", "cytotoxicity call": "inactive"}
{"molecule": "O=C(O)[C@@H](O)c1ccccc1", "cytotoxicity call": "inactive"}
{"molecule": "Cc1noc(C)c1S(=O)(=O)N(C)C[C@H]1Oc2ccc(NC(=O)CCN3CCOCC3)cc2CC(=O)N([C@@H](C)CO)C[C@H]1C", "cytotoxicity call": "inactive"}
{"molecule": "O=C(C[C@H]1C[C@H]2c3cc(NC(=O)Cc4ccncc4)ccc3O[C@H]2[C@H](CO)O1)NCc1cccc(F)c1", "cytotoxicity call": "inactive"}
{"molecule": "C[C@@H]1CN([C@H](C)CO)C(=O)c2cccc(NC(=O)Nc3ccc(C(F)(F)F)cc3)c2O[C@H]1CN(C)Cc1ccc(-c2ccccc2)cc1", "cytotoxicity call": "inactive"}
{"molecule": "COc1cccc(NC(=O)N[C@@H]2CC[C@H](CC(=O)N3CCN(C)CC3)O[C@H]2CO)c1", "cytotoxicity call": "inactive"}
{"molecule": "CCC(=O)Nc1ccc2c(c1)OC[C@H](C)N(C(=O)CN1CCOCC1)C[C@H](C)[C@@H](OC)CN(C)C2=O", "cytotoxicity call": "inactive"}
{"molecule": "C[C@H]1CCCCO[C@H](CN(C)C(=O)NC2CCCCC2)[C@@H](C)CN([C@@H](C)CO)C(=O)c2cc(NC(=O)c3ccccc3)ccc2O1", "cytotoxicity call": "inactive"}
{"molecule": "C[C@@H]1CCCCO[C@@H](CN(C)Cc2ccc(Cl)c(Cl)c2)[C@@H](C)CN([C@H](C)CO)C(=O)c2cc(NC(=O)Nc3ccc4c(c3)OCO4)ccc2O1", "cytotoxicity call": "inactive"}
{"molecule": "C[C@H](CO)N1C[C@H](C)[C@H](CN(C)Cc2ccc(-c3ccccc3)cc2)Oc2ccc(NC(=O)C3CCCCC3)cc2C1=O", "cytotoxicity call": "active"}
{"molecule": "CCCCCCCCCc1ccc(OCCOCCOCCOCCOCCOCCOCCOCCOCCO)cc1", "cytotoxicity call": "active"}
{"molecule": "COc1ccc(S(=O)(=O)N(C)C[C@H]2Oc3ccc(NC(=O)CCC(F)(F)F)cc3CC(=O)N([C@@H](C)CO)C[C@H]2C)cc1", "cytotoxicity call": "inactive"}
{"molecule": "CC1(C)SC2C(NC(=O)C(N)c3ccc(O)cc3)C(=O)N2C1C(=O)O", "note": "(centres undefined)", "cytotoxicity call": "inactive"}
{"molecule": "NNC(=O)[C@H]1CCCNC1=O", "cytotoxicity call": "active"}
{"molecule": "COc1ccc(NC(=O)Nc2ccc3c(c2)C(=O)N([C@@H](C)CO)C[C@H](C)[C@@H](CN(C)Cc2ccc(-c4ccccc4)cc2)O3)cc1", "cytotoxicity call": "inactive"}
{"molecule": "CNC(=O)[C@H]1C[C@H]2CCN(S(=O)(=O)N(C)C)C[C@H]2O1", "cytotoxicity call": "inactive"}
{"molecule": "COc1ccc(S(=O)(=O)N(C)C[C@@H]2Oc3ccc(N(C)C)cc3C(=O)N([C@@H](C)CO)C[C@H]2C)cc1", "cytotoxicity call": "active"}
{"molecule": "C[C@H](CO)N1C[C@H](C)[C@H](CN(C)Cc2ccc(C(=O)O)cc2)Oc2c(NC(=O)C3CCOCC3)cccc2C1=O", "cytotoxicity call": "inactive"}
{"molecule": "C[C@@H]1CCCCO[C@@H](CN(C)C(=O)NC2CCCCC2)[C@H](C)CN([C@H](C)CO)C(=O)c2cc(NC(=O)NC3CCCCC3)ccc2O1", "cytotoxicity call": "inactive"}
{"molecule": "CCCN(C)C[C@@H]1OCCCC[C@@H](C)Oc2ccc(NC(=O)C3CCCCC3)cc2C(=O)N([C@@H](C)CO)C[C@@H]1C", "cytotoxicity call": "inactive"}
{"molecule": "CC(C)NC(=O)N(C)C[C@@H]1OCCCC[C@H](C)Oc2ccc(NS(C)(=O)=O)cc2C(=O)N([C@@H](C)CO)C[C@@H]1C", "cytotoxicity call": "inactive"}
{"molecule": "C[C@@H]1CCCCO[C@@H](CN(C)Cc2ccc(Cl)c(Cl)c2)[C@@H](C)CN([C@@H](C)CO)C(=O)c2cc(NS(=O)(=O)c3cccs3)ccc2O1", "cytotoxicity call": "active"}
{"molecule": "C[C@@H]1CCCCO[C@@H](CN(C)Cc2ccc(Cl)c(Cl)c2)[C@@H](C)CN([C@H](C)CO)C(=O)c2cc(NC(=O)Nc3ccc(C(F)(F)F)cc3)ccc2O1", "cytotoxicity call": "inactive"}
{"molecule": "CC(C)NC(=O)N(C)C[C@@H]1Oc2cc(C#Cc3ccccn3)ccc2S(=O)(=O)N([C@@H](C)CO)C[C@H]1C", "cytotoxicity call": "inactive"}
{"molecule": "C[C@@H]1CN([C@H](C)CO)S(=O)(=O)c2ccc(-c3cccc(F)c3)cc2O[C@H]1CN(C)S(C)(=O)=O", "cytotoxicity call": "inactive"}
{"molecule": "COc1ccc(S(=O)(=O)Nc2ccc3c(c2)C(=O)N([C@@H](C)CO)C[C@H](C)[C@H](CN(C)Cc2ccc(-c4ccccc4)cc2)O3)cc1", "cytotoxicity call": "inactive"}
{"molecule": "O=C(C1CC1)N1CCN(c2ncccn2)CC1", "cytotoxicity call": "inactive"}
{"molecule": "C[C@H]1CN([C@@H](C)CO)C(=O)c2cc(NC(=O)Cc3cn(C)c4ccccc34)ccc2O[C@@H]1CN(C)C(=O)Nc1ccc(C(F)(F)F)cc1", "cytotoxicity call": "active"}
{"molecule": "CCCc1cc(C)[nH]c(=O)c1CNC(=O)c1cc(-c2ccc(N3CCN(C(C)C)CC3)nc2)cc2c1cnn2C(C)C", "cytotoxicity call": "active"}
{"molecule": "C[C@H]1CCCCO[C@H](CN(C)C(=O)Nc2cccc3ccccc23)[C@@H](C)CN([C@@H](C)CO)C(=O)c2cc(NS(=O)(=O)c3ccc(F)cc3)ccc2O1", "cytotoxicity call": "active"}
{"molecule": "Cc1ccc(S(=O)(=O)N(C)C[C@H]2OCCCC[C@H](C)Oc3ccc(NC(=O)NC4CCCCC4)cc3C(=O)N([C@H](C)CO)C[C@H]2C)cc1", "cytotoxicity call": "inactive"}
{"molecule": "COC(=O)C1=C(C#N)NC(C)=C(C(=O)OC(C)C)C1c1cccc([N+](=O)[O-])c1", "note": "(centres undefined)", "cytotoxicity call": "active"}
{"molecule": "C[C@@H]1CN([C@H](C)CO)C(=O)Cc2cc(NC(=O)Nc3cccc4ccccc34)ccc2O[C@H]1CN(C)S(=O)(=O)c1ccc(F)cc1", "cytotoxicity call": "inactive"}
{"molecule": "Cc1noc(C)c1NC(=O)Nc1cccc2c1O[C@@H](CN(C)Cc1ccc(Cl)c(Cl)c1)[C@@H](C)CN([C@H](C)CO)C2=O", "cytotoxicity call": "inactive"}
{"molecule": "C[C@H](CO)N1C[C@H](C)[C@@H](CN(C)CC2CCCCC2)Oc2ccc(NC(=O)CCCCCC(=O)Nc3ccccc3N)cc2C1=O", "cytotoxicity call": "active"}
{"molecule": "C[C@@H]1CN([C@@H](C)CO)C(=O)c2cc(NC(=O)Nc3ccccc3)ccc2O[C@@H](C)CCCCO[C@H]1CN(C)Cc1ccccc1", "cytotoxicity call": "inactive"}
{"molecule": "Cc1ccc(S(=O)(=O)N(C)C[C@@H]2OCCCC[C@H](C)Oc3ccc(NC(=O)Nc4ccc(F)cc4)cc3C(=O)N([C@@H](C)CO)C[C@@H]2C)cc1", "cytotoxicity call": "inactive"}
{"molecule": "C[C@@H]1CCCCO[C@@H](CN(C)S(C)(=O)=O)[C@H](C)CN([C@@H](C)CO)C(=O)c2cc(NC(=O)Nc3ccc(C(F)(F)F)cc3)ccc2O1", "cytotoxicity call": "inactive"}
{"molecule": "NC1(Cc2ccc(Cl)cc2)CCN(c2ncnc3[nH]ccc23)CC1", "cytotoxicity call": "active"}
{"molecule": "C[C@H](CO)N1C[C@H](C)[C@H](CN(C)Cc2ccc(Oc3ccccc3)cc2)Oc2ccc(NC(=O)Cc3cn(C)c4ccccc34)cc2CC1=O", "cytotoxicity call": "active"}
{"molecule": "C[C@H]1CCCCO[C@H](CN(C)CC2CCCCC2)[C@@H](C)CN([C@@H](C)CO)C(=O)c2cc(NC(=O)Cc3ccccc3)ccc2O1", "cytotoxicity call": "active"}
{"molecule": "O=C(CCCCCC(=O)Nc1ccccc1O)N/N=C/C[P+](c1ccccc1)(c1ccccc1)c1ccccc1", "cytotoxicity call": "inactive"}
{"molecule": "COc1ccc(NC(=O)Nc2ccc3c(c2)CC(=O)N([C@@H](C)CO)C[C@H](C)[C@H](CN(C)Cc2ccc(Cl)c(Cl)c2)O3)cc1", "cytotoxicity call": "active"}
{"molecule": "CC(O)(P(=O)(O)O)P(=O)(O)O", "cytotoxicity call": "inactive"}
{"molecule": "O=C(C[C@@H]1C[C@@H]2c3cc(NC(=O)C4CCOCC4)ccc3O[C@@H]2[C@@H](CO)O1)NCCN1CCCCC1", "cytotoxicity call": "inactive"}
{"molecule": "O=C(C[C@H]1C[C@@H]2c3cc(NC(=O)c4ccc5c(c4)OCO5)ccc3O[C@@H]2[C@H](CO)O1)NCc1cccnc1", "cytotoxicity call": "inactive"}
{"molecule": "C[C@@H]1CCCCO[C@H](CN(C)S(=O)(=O)c2ccc(Cl)cc2)[C@@H](C)CN([C@@H](C)CO)C(=O)c2cc(NS(=O)(=O)c3ccccc3)ccc2O1", "cytotoxicity call": "inactive"}
{"molecule": "C[C@@H]1CN([C@H](C)CO)C(=O)c2cc(NC(=O)c3ccccc3)ccc2O[C@@H](C)CCCCO[C@H]1CN(C)Cc1ccc(C(F)(F)F)cc1", "cytotoxicity call": "inactive"}
{"molecule": "C[C@H](CO)N1C[C@H](C)[C@H](CN(C)Cc2ccc(C(F)(F)F)cc2)Oc2ccc(NC(=O)NC3CCCCC3)cc2C1=O", "cytotoxicity call": "inactive"}
{"molecule": "O=P(O)(O)CN1CCN(CP(=O)(O)O)CCN(CP(=O)(O)O)CCN(CP(=O)(O)O)CC1", "cytotoxicity call": "inactive"}
{"molecule": "COc1cc2c3cc1Oc1cc(ccc1O)CC1c4c(cc(OC)c(O)c4Oc4ccc(cc4)CC3N(C)CC2)CC[N+]1(C)C.Cl.O.O.O.O.O.[Cl-]", "note": "(centres undefined)", "cytotoxicity call": "inactive"}
{"molecule": "C[C@H](CO)N1C[C@H](C)[C@H](CN(C)C(=O)c2ccccc2)OCCCC[C@H](C)Oc2ccc(NC(=O)Cc3ccccc3)cc2C1=O", "cytotoxicity call": "inactive"}
{"molecule": "C[C@@H]1CN([C@@H](C)CO)C(=O)c2cc(NC(=O)Nc3ccc(C(F)(F)F)cc3)ccc2O[C@H]1CN(C)Cc1ccccc1", "cytotoxicity call": "inactive"}
{"molecule": "COc1c(OC)c2occc2c2oc(=O)ccc12", "cytotoxicity call": "inactive"}
{"molecule": "C[C@@H]1CN([C@H](C)CO)C(=O)Cc2cc(NC(=O)CCCN(C)C)ccc2O[C@H]1CN(C)Cc1ccc(Oc2ccccc2)cc1", "cytotoxicity call": "active"}
{"molecule": "C[C@@H]1CN([C@H](C)CO)C(=O)c2cc(NC(=O)Nc3ccc(F)cc3)ccc2O[C@@H](C)CCCCO[C@H]1CN(C)C(=O)Nc1ccccc1", "cytotoxicity call": "inactive"}
{"molecule": "O=C(C[C@@H]1CC[C@@H]2[C@H](COC[C@@H](O)CN2Cc2cc(F)ccc2F)O1)N[C@H]1CCN(Cc2ccccc2)C1", "cytotoxicity call": "inactive"}
{"molecule": "CN(Cc1ccc(/C=C/C(=O)Nc2ccc(-c3cccs3)cc2N)cc1)CC12CC3CC(CC(C3)C1)C2", "cytotoxicity call": "inactive"}
{"molecule": "CNCc1ccccc1.Cl", "cytotoxicity call": "inactive"}
{"molecule": "O=C(C[C@@H]1C[C@H]2c3cc(NC(=O)Cc4ccncc4)ccc3O[C@H]2[C@@H](CO)O1)NCc1cccc(F)c1", "cytotoxicity call": "inactive"}
{"molecule": "C[C@H]1CN([C@@H](C)CO)C(=O)c2cc(NC(=O)CCCN(C)C)ccc2O[C@@H]1CN(C)Cc1ccc(Oc2ccccc2)cc1", "cytotoxicity call": "active"}
{"molecule": "O=C(OCC(O)CO)c1ccccc1Nc1ccnc2cc(Cl)ccc12", "note": "(centres undefined)", "cytotoxicity call": "inactive"}
{"molecule": "COc1ccc(COC[C@]23N=C4SCCCN4[C@H](c4ccccc4O2)[C@H]3COC(=O)c2ccccc2)cc1", "cytotoxicity call": "inactive"}
{"molecule": "CC(=O)c1ccc(O)c(C(N)=O)c1", "cytotoxicity call": "inactive"}
{"molecule": "O=C1CN(S(=O)(=O)Cc2ccccc2)C[C@H]2[C@@H](c3ccc(C#Cc4cccc(F)c4)cc3)[C@@H](CO)N12", "cytotoxicity call": "inactive"}
